Assay results from PubChem BioAssay AID1832 (Broad Institute, 2009).
The campaign covered roughly 300,000 compounds. About 1,100 (0.37%) were called active. This is one part of a sample in which actives are shown more often than they occur. A number with no mark means an inactive call.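 The calls were made as follows: active = inhibition past about -25% in most replicates, and total fluorescence under double the plate's negative control median (limit read from the data); inconclusive = replicates evenly split on the limit, or fluorescence at least double controls; inactive = too little inhibition in most replicates.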

These compounds were tested against Zinc finger protein mex-5 (Caenorhabditis elegans) (UniProt Q9XUB2) (assay: MEX-5 zinc finger RNA-binding disruptors – biochemical, C. elegans, fluorescence polarization, MLPCN library, primary screen (AID 1832;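 also: 0% = DMSO and -100% = 5 µM competing unlabeled TCR2 RNA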)). Conditions: MEX-5/FITC-TCR2 RNA binding, at 10 µM, active compounds read low.
Zinc finger protein mex-5 (Caenorhabditis elegans), sequence (Q9XUB2 whole entry, looked up): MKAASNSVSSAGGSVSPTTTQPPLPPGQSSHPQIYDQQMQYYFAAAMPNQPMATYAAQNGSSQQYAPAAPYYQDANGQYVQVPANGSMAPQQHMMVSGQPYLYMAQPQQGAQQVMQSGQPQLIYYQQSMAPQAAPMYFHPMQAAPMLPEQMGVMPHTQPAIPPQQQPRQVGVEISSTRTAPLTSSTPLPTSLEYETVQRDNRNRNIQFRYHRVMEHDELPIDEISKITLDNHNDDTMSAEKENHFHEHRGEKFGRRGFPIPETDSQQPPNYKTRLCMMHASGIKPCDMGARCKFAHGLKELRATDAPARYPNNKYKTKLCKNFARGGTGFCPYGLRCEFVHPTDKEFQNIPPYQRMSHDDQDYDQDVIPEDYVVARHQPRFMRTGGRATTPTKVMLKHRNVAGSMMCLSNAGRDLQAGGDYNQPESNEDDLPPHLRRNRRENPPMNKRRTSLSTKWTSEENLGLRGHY

Structure (SMILES)	activity score (negative = inhibition of binding)
COc1ccc(CC(=O)NCc2nnc(SCC(=O)Nc3ncc(C)s3)n2C)cc1	0.258%
Cc1cc(C)c(C)c(S(=O)(=O)Nc2cccnc2)c1C	3.19%
COc1cccc(-c2nc(CS(=O)CC(=O)NCc3ccc(F)cc3)c(C)o2)c1 (centres undefined)	0.156%
COCCn1c(N)c(NCc2ccccc2)c(=O)[nH]c1=O	-67.9% (active)
Cc1nn(C(C)C(=O)N2CCOCC2)c(=O)c2nn(-c3ccccc3)c(C)c12 (centres undefined)	-34.7% (active)
COC(=O)C1=C(C)Nc2ncnn2C1c1ccco1 (centres undefined)	0.833%
COc1ccc(/C=C2\SC(=S)N(CCCC(=O)NC3CCCC3)C2=O)cc1OC	-48.2% (active)
CCN(Cc1ccccc1)C(=O)CCS(=O)(=O)c1ccc2c(c1)oc(=O)n2C	-0.201%
COc1ccc(/C=C2\SC(=S)N(CCC(=O)Nc3cccc(C(=O)O)c3)C2=O)cc1OC	-1.23%
CCOc1ccc(N=Cc2c(O)n(-c3cccc(C)n3)c(=O)c3ccccc23)cc1	-1.96%
Cc1cc(NC(=O)CSc2nc(=O)cc(N)n2-c2ccc(F)cc2)no1	3.29%
Cc1nnc(SCc2ccc(C(=O)c3ccc(Cl)cc3)o2)n1-c1ccccc1	-1.84%
Cc1c(CN2CCCCC2)c(O)n(CCO)c(=O)c1C#N	-12.5%
CCCCn1c(=O)c(C(C)=O)c(O)c2ccccc21	0.942%
COc1cc(S(=O)(=O)N2CCN=C2c2ccccc2)ccc1Cl	3.19%
CCOc1ccc(C(=O)NC2CCN(CC(=O)NCc3cccs3)CC2)cc1	-1.2%
Cc1cccn2c(=O)c3cc(C(=O)NCCN4CCOCC4)c(=N)n(Cc4cccnc4)c3nc12	-41.6% (active)
Cc1cccc(NC(=O)c2nc(S(=O)(=O)Cc3ccccc3)ncc2Cl)c1	2.04%
Cc1cc(/C=C2\SC(=O)N(C)C2=O)c(C)n1-c1cccc(C(=O)O)c1	-1.93%
O=C(NCc1nnc(SCC(=O)N2CCC(Cc3ccccc3)CC2)o1)c1ccco1	-1.62%
CC1(OC(=O)C2CCCC2)C(=O)C=C2C=C(c3ccc(C#N)cc3)OC=C2C1=O (centres undefined)	-40% (active)
CSc1nc(C)nc(C2CC2)c1C#N	0.165%
COc1ccc(CNC(=O)COc2cccnc2[N+](=O)[O-])cc1	0.235%
O=C(C1=C(O)C(=O)N(Cc2ccccc2)C1c1cccnc1)c1ccco1 (centres undefined)	-1.21%
